Several values for one entry are separate records, joined by “and”; a condition that tells them apart may be missing. Identical values can stand only once. The source holds several records for some structures; these can differ, active in one and inactive in another. Activity calls are given as the source filed them. Rule for the calls: active = hit-call score of the fitted dose curve at least 0.9, where 1 is the maximum; inactive = score below 0.9.
Experiments:
[1] = read-out: Interleukin-6 (IL6), IL6 (gene 3569); test: BSK_CASM3C_IL6: BioMAP Diversity Plus: CASM3C Assay for Interleukin-6 (IL6) Biomarker Activity for (AID 2283040); conditions: primary human coronary artery smooth muscle cells; actives raise or lower the signal
[2] = read-out: Tissue plasminogen activator (tPA), PLAT (gene 5327); test: BSK_BE3C_tPA: BioMAP Diversity Plus: BE3C Assay for Tissue plasminogen activator (tPA) Biomarker Activity (AID 2283041); conditions: primary human bronchial epithelial cells; actives raise or lower the signal
Summary of the method: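 tPA measured by ELISA 24 h after dosing human primary bronchial epithelial cells (BE3C system). Changes in either direction were fitted against DMSO. Parallel cultures were stained with SRB to flag overt cytotoxicity.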

[3] = read-out: Interleukin-8 (IL8), CXCL8 (gene 3576); test: BSK_CASM3C_IL8: BioMAP Diversity Plus: CASM3C Assay for Interleukin-8 (IL8) Biomarker Activity (AID 2283042); conditions: primary human coronary artery smooth muscle cells; actives raise or lower the signal;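 note: IL-8 protein level quantified by ELISA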
[4] = read-out: Human Leukocyte Antigen - DR isotype (HLADR), HLA-DRA (gene 3122); test: BSK_CASM3C_HLADR: BioMAP Diversity Plus: CASM3C Assay for Human Leukocyte Antigen - DR isotype (HLADR) Biomarker Activity (AID 2283043); conditions: primary human coronary artery smooth muscle cells; actives raise or lower the signal;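 note: cell-surface HLA-DR protein level quantified by ELISA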
[5] = read-out: Macrophage colony-stimulating factor (MCSF), CSF1 (gene 1435); test: BSK_CASM3C_MCSF: BioMAP Diversity Plus: CASM3C Assay for Macrophage colony-stimulating factor (MCSF) Biomarker Activity (AID 2283044); conditions: primary human coronary artery smooth muscle cells; actives raise or lower the signal;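 note: M-CSF protein amount quantified by ELISA after 24 h exposure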
[6] = read-out: Low-density lipoprotein receptor (LDLR), LDLR (gene 3949); test: BSK_CASM3C_LDLR: BioMAP Diversity Plus: CASM3C Assay for Low-density lipoprotein receptor (LDLR) Biomarker Activity (AID 2283045); conditions: primary human coronary artery smooth muscle cells; actives raise or lower the signal;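 note: LDLR protein level on the cell surface quantified by ELISA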
[7] = read-out: Monocyte Chemoattractant Protein-1 (MCP1), CCL2 (gene 6347); test: BSK_CASM3C_MCP1: BioMAP Diversity Plus: CASM3C Assay for Monocyte Chemoattractant Protein-1 (MCP1) Biomarker Activity (AID 2283046); conditions: primary human coronary artery smooth muscle cells; actives raise or lower the signal;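 note: MCP-1 level quantified by ELISA 24 h after dosing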
[8] = BSK_CASM3C_Proliferation: Cell Proliferation Assessment in the BioMAP Diversity Plus: CASM3C Assay (AID 2283047); conditions: primary human coronary artery smooth muscle cells;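 note: sulforhodamine B total protein stain as relative cell number at 560 nm; sub-confluent cells exposed 48 h before staining; fitted both ways against DMSO so gain or loss of cell number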
[9] = read-out: Monokine induced gamma interferon (MIG), CXCL9 (gene 4283); test: BSK_CASM3C_MIG: BioMAP Diversity Plus: CASM3C Assay for Monokine induced gamma interferon (MIG) Biomarker Activity (AID 2283048); conditions: primary human coronary artery smooth muscle cells; actives raise or lower the signal;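 note: MIG protein level measured by ELISA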
[10] = read-out: serum amyloid A (SAA), SAA1 (gene 6288); test: BSK_CASM3C_SAA: BioMAP Diversity Plus: CASM3C Assay for serum amyloid A (SAA) Biomarker Activity (AID 2283049); conditions: primary human coronary artery smooth muscle cells; actives raise or lower the signal;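 note: SAA protein level quantified by ELISA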

Measured: AC50

[2H]C1([2H])[n+]2ccccc2-c2cccc[n+]2C1([2H])[2H]
inactive: [1] | [2] | [3] | [4] | [5] | [6] | [9] | [10]
active: [7] 0.156 µM | [8] 10.6 µM

O=[N+]([O-])/N=C1\NCCN1Cc1ccc(Cl)nc1
inactive: [1] | [2] | [3] | [4] | [5] | [6] | [7] | [8] | [9] | [10]

Oc1ccc(Cl)cc1Cc1ccccc1
inactive: [1] | [3] | [6] | [9]
active: [1] 30.5 µM [middle of 4 runs] | [2] 29.7 µM [middle of 7 runs] | [3] 31.5 µM [middle of 5 runs] | [4] 31.1 µM [middle of 7 runs] | [5] 29.6 µM [middle of 7 runs] | [6] 29.1 µM [middle of 5 runs] | [7] 37.5 µM [middle of 4 runs] | [8] 32.2 µM [middle of 7 runs] | [9] 32.7 µM [middle of 6 runs] | [10] 31.1 µM [middle of 6 runs]

O=C1c2ccccc2C(=O)N1SC(Cl)(Cl)Cl
active: [1] 30.3 µM | [3] 38.6 µM | [4] 28.7 µM | [5] 16 µM | [7] 30 µM | [8] 18.8 µM | [9] 30.4 µM
inactive: [2] | [6] | [10]

CCCN(CCOc1c(Cl)cc(Cl)cc1Cl)C(=O)n1ccnc1
inactive: [1] | [2] | [3] | [4] | [5] | [6] | [7] | [9] | [10]
active: [8] 26.8 µM

CC1(C)C(C=C(Cl)Cl)C1C(=O)OC(C#N)c1ccc(F)c(Oc2ccccc2)c1 (configuration not stated)
inactive: [1] | [2] | [3] | [4] | [5] | [6] | [7] | [8] | [9] | [10]

Cc1[nH]c(=O)n(C(C)(C)C)c(=O)c1Cl
inactive: [1] | [2] | [3] | [4] | [5] | [6] | [7] | [8] | [9] | [10]

O=C(O)C(F)(F)C(F)(F)C(F)(F)C(F)(F)C(F)(F)C(F)(F)C(F)(F)F
inactive: [1] | [2] | [3] | [4] | [5] | [6] | [7] | [8] | [9] | [10]
active: [8] 16.6 µM | [9] 36.6 µM

CCOCN(C(=O)CCl)c1c(C)cccc1CC
inactive: [1] | [2] | [4] | [5] | [6] | [7] | [9] | [10]
active: [3] 15.8 µM | [8] 30 µM

O=C(O)CCCOc1ccc(Cl)cc1Cl
inactive: [1] | [2] | [3] | [4] | [5] | [6] | [7] | [8] | [9] | [10]

CCOc1nc(NC)nc(NC(=O)NS(=O)(=O)c2ccccc2C(=O)OC)n1
inactive: [1] | [2] | [3] | [4] | [5] | [6] | [7] | [8] | [9] | [10]

CC(C)N(C(=O)COc1nnc(C(F)(F)F)s1)c1ccc(F)cc1
inactive: [1] | [2] | [3] | [4] | [5] | [6] | [7] | [8] | [9] | [10]

CC(C)(C)C(O)/C(=C\c1ccc(Cl)cc1Cl)n1cncn1 (configuration not stated)
active: [2] 8.37 µM | [8] 20 µM
inactive: [1] | [3] | [4] | [5] | [6] | [7] | [9] | [10]

CCN(CC)C(=O)SCc1ccc(Cl)cc1
inactive: [1] | [2] | [3] | [4] | [5] | [6] | [7] | [9] | [10]
active: [8] 16.4 µM

CCS(=O)(=O)c1cccnc1S(=O)(=O)NC(=O)Nc1nc(OC)cc(OC)n1
active: [10] 16.4 µM
inactive: [1] | [2] | [3] | [4] | [5] | [6] | [7] | [8] | [9]

Cc1cc(C)nc(NC(=O)NS(=O)(=O)c2ccccc2C(=O)OC2COC2)n1
inactive: [1] | [2] | [3] | [4] | [5] | [6] | [7] | [8] | [9] | [10]

CCC(C)(C)C(=O)OC1=C(c2ccc(Cl)cc2Cl)C(=O)OC12CCCCC2
inactive: [1] | [3] | [4] | [6] | [7] | [9] | [10]
active: [2] 20 µM | [5] 13.7 µM | [8] 25.7 µM

ClC1C(Cl)C(Cl)C(Cl)C(Cl)C1Cl (configuration not stated)
active: [5] 32.4 µM | [6] 27.8 µM | [8] 20 µM and 29.6 µM | [10] 34.8 µM
inactive: [1] | [2] | [3] | [4] | [5] | [6] | [7] | [8] | [9] | [10]

COC(=O)c1ccccc1S(=O)(=O)NC(=O)Nc1nc(C)nc(OC)n1
inactive: [1] | [2] | [3] | [4] | [5] | [6] | [7] | [8] | [9] | [10]

O=C(O)COc1ccc(Cl)cc1Cl
inactive: [1] | [2] | [3] | [4] | [5] | [6] | [7] | [8] | [9] | [10]

O=C(Nc1ccccc1)Nc1cnns1
inactive: [1] | [2] | [3] | [4] | [5] | [6] | [7] | [8] | [9] | [10]

OCCOc1ccccc1
inactive: [1] | [2] | [3] | [4] | [5] | [6] | [7] | [8] | [9]
active: [10] 20 µM

O=S(=O)(O)C(F)(F)C(F)(F)C(F)(F)C(F)(F)C(F)(F)C(F)(F)C(F)(F)C(F)(F)F
inactive: [1] | [2] | [3] | [4] | [5] | [6] | [7] | [8] | [9] | [10]
active: [2] 15.3 µM and 16 µM and 25.9 µM | [9] 47.3 µM and 52.5 µM

CC(C)OC(=O)Nc1cccc(Cl)c1
inactive: [1] | [2] | [3] | [4] | [5] | [6] | [7] | [8] | [9] | [10]

CCC(C)(NC(=O)c1cc(Cl)c(C)c(Cl)c1)C(=O)CCl (configuration not stated)
active: [2] 11 µM | [4] 17.7 µM | [5] 25.2 µM | [7] 22.9 µM | [8] 18.5 µM | [9] 17.5 µM | [10] 14.4 µM
inactive: [1] | [3] | [6]

O=[N+]([O-])c1c(Cl)c(Cl)c(Cl)c(Cl)c1Cl
inactive: [1] | [2] | [3] | [4] | [5] | [6] | [7] | [8] | [9] | [10]

Reference: PubChem BioAssay (EPA / NIEHS)
